# In PubChem BioAssay (Tox21):
# Unmarked numbers belong to inactive results. Results filed as inconclusive are left out. Calls of active or inactive are those of the source. Unless noted, the call rests on the fitted dose curve; in most records, active means well fitted curve in the direction sought with a large enough effect in the repeat runs; inconclusive means weak or mixed curves; inactive means no such curve, though single readings can be large; an effect the other way counts as inactive or inconclusive.
# How the values were obtained:
# [1] = qHTS assay to identify small molecule antagonists of the estrogen related receptor (ERR) signaling pathway from Tox21 library - cell viability counter screen (AID 1224834); settings: ERR reporter cells viability, CellTiter-Fluor, 17.5 h; series mostly up to 92.4 µM; further: nearly all actives have a fitted effect of over 30% in size; further: potency means the concentration at half of the fitted maximal effect
# Summary of the method: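 After 17.5 h of compound exposure at 37 C, ERR cells are incubated with CellTiter-Fluor for 30 min and fluorescence intensity serves as the viability measure.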
# [2] = qHTS assay to identify small molecule agonists of the constitutive androstane receptor (CAR) signaling pathway - cell viability counter screen (AID 1224836); settings: HepG2-CYP2B6-hCAR viability, CellTiter-Fluor, 23 h, PK11195 added to every well; series mostly up to 92.4 µM; further: nearly all actives have a fitted effect of over 45% in size; further: potency means the concentration at half of the fitted maximal effect
# Summary of the method: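 Multiplexed viability check: HepG2-CYP2B6-hCAR cells, 15-point compound dosing, 0.75 uM PK11195 final, 23 h at 37 C, CellTiter-Fluor fluorescence.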
# [3] = qHTS assay to identify small molecule antagonists of the constitutive androstane receptor (CAR) signaling pathway - cell viability counter screen (AID 1224837); settings: HepG2-CYP2B6-hCAR viability, CellTiter-Fluor, 23 h, co-treated with 50 nM CITCO; series mostly up to 92.4 µM; further: nearly all actives have a fitted effect of over 45% in size; further: potency means the concentration at half of the fitted maximal effect
# Summary of the method: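 Counter screen run in HepG2-CYP2B6-hCAR cells: 4 hr settle, compound titration (15 concentrations) with 50 nM CITCO, 23 hr at 37 C/5% CO2, CellTiter-Fluor fluorescence.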
# [4] = molecular target: Nuclear receptor subfamily 1 group I member 3 (Homo sapiens) (UniProt Q14994); assay: qHTS assay to identify small molecule antagonists of the constitutive androstane receptor (CAR) signaling pathway (AID 1224838); settings: HepG2-CYP2B6-hCAR luciferase, CITCO-stimulated, 24 h; series mostly up to 92.4 µM;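 further: HepG2 cells stably expressing hCAR with CYP2B6 luciferase reporter stimulated by CITCO; nearly all actives have a fitted effect of over 40% in size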; further: potency means the concentration at half of the fitted maximal effect
# Sequence of Nuclear receptor subfamily 1 group I member 3 (Homo sapiens) (Q14994 whole entry, looked up): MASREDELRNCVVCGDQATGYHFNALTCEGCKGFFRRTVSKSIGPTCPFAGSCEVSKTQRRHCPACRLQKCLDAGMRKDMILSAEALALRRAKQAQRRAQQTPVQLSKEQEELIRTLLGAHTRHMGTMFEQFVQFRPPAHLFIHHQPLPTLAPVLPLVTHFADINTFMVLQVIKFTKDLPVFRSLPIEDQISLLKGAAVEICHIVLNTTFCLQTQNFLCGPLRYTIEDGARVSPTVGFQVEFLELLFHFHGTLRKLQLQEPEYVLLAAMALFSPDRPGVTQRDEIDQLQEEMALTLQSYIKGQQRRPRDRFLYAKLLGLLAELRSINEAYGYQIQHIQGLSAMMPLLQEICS
# Summary of the method: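 Cell line: HepG2 double-stable for hCAR and CYP2B6-2.2kb reporter. Agonist: CITCO, 50 nM final. Compounds: 15 concentrations, 24 h, 37 C. Detection: ONE-Glo luminescence.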
# [5] = qHTS assay to identify small molecule agonists of the hypoxia (HIF-1) signaling pathway - cell viability counter screen (AID 1224844; calls by dose curve; further: nearly all actives have a fitted effect of over 50% in size; further: potency means the concentration at half of the fitted maximal effect); settings: HRE-bla ME-180 viability, CellTiter-Glo luminescence, 17 h; series mostly up to 76.8 µM
# Summary of the method: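 Cells (HRE-bla ME-180, 2,000 per well) sat 5 hrs at 37C, got compound for 17 hrs, were read for CCF4-AM FRET, and were finally lysed with CellTiter-Glo for a 30 min room-temperature luminescence read.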
# [6] = qHTS assay to identify small molecule agonists of H2AX (AID 1224845; active means well fitted activation curve with a large enough effect in the signal ratio in the repeat runs, not every such curve was filed as active; the % refers to the signal ratio; further: potency means the concentration at half of the fitted maximal effect); settings: CHO-K1 phospho-H2AX Ser139 HTRF, 3 h; series mostly up to 154 µM
# Summary of the method: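 Wild-type CHO-K1 cells, plated overnight, exposed 3hr at 37C to 15 concentrations (0.76% DMSO final). Lysed, then HTRF anti-pH2AX (S139) cryptate and anti-H2AX-d2 antibodies, 24 hr room temperature; 665/620 nm emission read.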
# [7] = qHTS assay to identify small molecule agonists of the hypoxia (HIF-1) signaling pathway (AID 1224846; active means well fitted activation curve with a large enough effect in the signal ratio in the repeat runs, not every such curve was filed as active; the % refers to the signal ratio); settings: HRE-bla ME-180 cells, beta-lactamase ratio, 17 h; series mostly up to 76.8 µM
# Summary of the method: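 A low-serum medium (0.5% dialyzed FBS) holding 2,000 HRE-bla ME-180 cells per well is preincubated for 5 hrs, dosed with compounds by pintool, and kept a further 17 hrs at 37C, 5% CO2 before CCF4-AM FRET detection of beta-lactamase.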
# [8] = qHTS RealTime-Glo MT Cell Viability Assay in HepG2 cells - 24 hour (AID 1224867); settings: RealTime-Glo luminescence; series mostly up to 76.8 µM; further: nearly all actives have a fitted effect of over 50% in size; further: potency means the concentration at half of the fitted maximal effect
# Summary of the method: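 Tox21 10K library screened in qHTS format on HepG2 cells carrying RealTime-Glo reagents. Compounds were added after a 5 h preincubation, and the luminescent signal from continuous culture was measured repeatedly during 40 h treatment.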
# [9] = qHTS RealTime-Glo MT Cell Viability Assay in HEK293 cells - 32 hour (AID 1224868); settings: RealTime-Glo luminescence; series mostly up to 76.8 µM; further: nearly all actives have a fitted effect of over 50% in size; further: potency means the concentration at half of the fitted maximal effect
# Summary of the method: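 Luminescence generated by NanoLuc from substrate produced by living HEK293 cells served as the viability signal. Each value reflects the reading at its stated time point during continuous 40 h compound exposure at 37 C.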
# [10] = A CellTox Green Cytotoxicity Assay to monitor cytotoxicity in HEK293 cells - 0 hour (AID 1224869); settings: CellTox Green fluorescence; series mostly up to 76.8 µM; further: nearly all actives have a fitted effect of over 50% in size
# Summary of the method: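 Fluorescence intensity, read at 0, 8, 16, 24, 32 and 40 h of compound treatment, reflected dye binding to DNA of dead HEK293 cells; compounds (23 nL, DMSO) were added 5 h after plating cells with reagent.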
# [11] = qHTS RealTime-Glo MT Cell Viability Assay in HepG2 cells - 40 hour (AID 1224870); settings: RealTime-Glo luminescence; series mostly up to 76.8 µM; further: nearly all actives have a fitted effect of over 50% in size; further: potency means the concentration at half of the fitted maximal effect
# Summary of the method: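 HepG2 cells (600/well) mixed with RealTime-Glo MT reagent, settled 5 h at 37 C/5% CO2 before compound addition. Nonlytic NanoLuc luminescence from viable-cell prosubstrate reduction read repeatedly during 40 h treatment at 37 C.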
# [12] = molecular target: Luciferin 4-monooxygenase (Photinus pyralis) (UniProt P08659); assay: qHTS assay to identify small molecule inhibitors of firefly luciferase (AID 1224835); further: nearly all actives have a fitted effect of over 25% in size; settings: purified P. pyralis luciferase, luminescence inhibition; series mostly up to 115 µM
# Sequence of Luciferin 4-monooxygenase (Photinus pyralis) (P08659 whole entry, looked up): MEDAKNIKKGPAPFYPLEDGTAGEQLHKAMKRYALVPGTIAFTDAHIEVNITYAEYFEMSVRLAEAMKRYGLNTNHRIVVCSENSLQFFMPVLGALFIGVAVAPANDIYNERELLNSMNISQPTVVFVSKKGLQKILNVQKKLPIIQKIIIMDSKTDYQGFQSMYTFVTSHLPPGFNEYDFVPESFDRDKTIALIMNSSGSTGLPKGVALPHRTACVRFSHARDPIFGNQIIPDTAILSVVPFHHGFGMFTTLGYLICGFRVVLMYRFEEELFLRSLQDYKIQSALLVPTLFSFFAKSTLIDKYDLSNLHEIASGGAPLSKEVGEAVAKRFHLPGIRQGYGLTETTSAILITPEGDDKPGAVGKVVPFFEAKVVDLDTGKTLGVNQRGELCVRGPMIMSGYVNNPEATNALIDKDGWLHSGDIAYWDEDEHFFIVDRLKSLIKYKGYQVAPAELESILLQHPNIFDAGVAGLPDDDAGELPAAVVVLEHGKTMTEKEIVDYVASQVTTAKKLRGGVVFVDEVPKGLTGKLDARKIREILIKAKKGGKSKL
# Summary of the method: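 Biochemical qHTS: compounds run as interplate titrations against purified firefly enzyme, with D-luciferin and ATP each at its KM concentration. Light output recorded by CCD imaging.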
# [13] = molecular target: Nuclear receptor subfamily 1 group I member 3 (Homo sapiens) (UniProt Q14994); assay: qHTS assay to identify small molecule agonists of the constitutive androstane receptor (CAR) signaling pathway (AID 1224839); settings: HepG2 hCAR CYP2B6-luciferase, agonist mode, 24 h; series mostly up to 92.4 µM;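 further: HepG2 cells stably carrying human CAR and a CYP2B6 luciferase reporter; nearly all actives have a fitted effect of over 15% in size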
# Summary of the method: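 Using human hepatoma HepG2 cells engineered with hCAR and a CYP2B6-2.2kb reporter, 15-concentration compound series were incubated 24 h alongside PK11195 at 0.75 uM final, with luminescence quantified afterwards.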
# [14] = qHTS assay to identify small molecule antagonists of the estrogen related receptor signaling pathway with the pleiotropic PPARgamma coactivator (PGC) from Tox21 10K library - cell viability counter screen (AID 1224840; active means well fitted cell-killing curve with a large enough effect in the repeat runs, not every such curve was filed as active; further: nearly all actives have a fitted effect of over 40% in size; further: potency means the concentration at half of the fitted maximal effect); settings: PGC/ERR reporter cells viability, CellTiter-Fluor, 17.5 h; series mostly up to 92.4 µM
# Summary of the method: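 Following seeding of 2,000 PGC/ERR cells/well and 6 hours' incubation, test compounds were delivered in DMSO. The plates then sat 17.5 hours at 37 C before a fluorogenic live-cell protease reagent (CellTiter-Fluor) was read after 30 min.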
# [15] = qHTS assay to identify small molecule agonists of the estrogen related receptor signaling pathway with the pleiotropic PPARgamma coactivator (PGC) from Tox21 10K library (AID 1224842); settings: PGC/ERR reporter cell line, luciferase ONE-Glo, 18 h; series mostly up to 92.4 µM; further: nearly all actives have a fitted effect of over 15% in size
# Summary of the method: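 PGC/ERR reporter cell line, 2,000 cells per well, incubated 6 h at 37 C before 23 nL compound in DMSO was added. After 18 h at 37 C, One-Glo luminescence read following 30 min at room temperature.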
# [16] = molecular target: Thyrotropin receptor (Homo sapiens) (UniProt P16473); assay: qHTS assay to identify small molecule agonists of the thyroid stimulating hormone receptor (TSHR) signaling pathway (AID 1224843; calls by dose curve; further: nearly all actives have a fitted effect of over 45% in size; further: potency means the concentration at half of the fitted maximal effect); settings: TSHR-HEK293 cells, cAMP HTRF, agonist mode, 30 min; series mostly up to 92.4 µM
# Sequence of Thyrotropin receptor (Homo sapiens) (P16473 whole entry, looked up): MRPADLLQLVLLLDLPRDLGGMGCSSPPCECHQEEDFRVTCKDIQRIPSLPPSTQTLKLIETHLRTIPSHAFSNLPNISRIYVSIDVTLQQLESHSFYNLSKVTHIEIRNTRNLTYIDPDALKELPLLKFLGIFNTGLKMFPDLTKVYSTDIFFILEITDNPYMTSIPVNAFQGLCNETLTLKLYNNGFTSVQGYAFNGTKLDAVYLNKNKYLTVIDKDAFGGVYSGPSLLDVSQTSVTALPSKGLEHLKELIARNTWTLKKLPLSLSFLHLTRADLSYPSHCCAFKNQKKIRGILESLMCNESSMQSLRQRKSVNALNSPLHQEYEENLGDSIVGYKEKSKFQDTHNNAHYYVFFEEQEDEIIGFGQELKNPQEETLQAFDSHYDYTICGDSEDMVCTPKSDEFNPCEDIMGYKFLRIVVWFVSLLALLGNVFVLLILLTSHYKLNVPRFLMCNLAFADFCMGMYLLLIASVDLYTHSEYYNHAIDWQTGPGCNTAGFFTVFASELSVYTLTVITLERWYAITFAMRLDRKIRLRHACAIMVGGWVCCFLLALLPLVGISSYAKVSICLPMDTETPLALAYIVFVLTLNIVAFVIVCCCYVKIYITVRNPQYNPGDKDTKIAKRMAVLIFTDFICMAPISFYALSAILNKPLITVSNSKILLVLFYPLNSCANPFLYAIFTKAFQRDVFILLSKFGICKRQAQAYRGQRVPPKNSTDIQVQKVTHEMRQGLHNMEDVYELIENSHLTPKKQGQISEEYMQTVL
# Summary of the method: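 Steps: seed 800 TSHR-HEK293 cells per well; add test compound and hold 30 min at ambient temperature; dispense cAMP-d2 then anti-cAMP cryptate; incubate 1 h at ambient; measure fluorescence intensity.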
# [17] = qHTS assay to identify small molecule antagonists of the estrogen related receptor (ERR) signaling pathway from Tox21 library (AID 1224848); settings: ERR reporter cell line, luciferase antagonist mode, 18 h; series mostly up to 92.4 µM; further: nearly all actives have a fitted effect of over 50% in size; further: potency means the concentration at half of the fitted maximal effect
# Summary of the method: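 Luminescent reporter read-out (ONE-Glo) from NTP's ERR cell line after 18 h treatment at 37 C with DMSO-dissolved Tox21 compounds; cells pre-plated 6 h beforehand at 2,000 per well.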
# [18] = qHTS assay to identify small molecule agonists of the estrogen related receptor (ERR) signaling pathway from Tox21 library (AID 1224849; calls by dose curve; further: nearly all actives have a fitted effect of over 15% in size); settings: ERR reporter cell line, ONE-Glo luciferase, 18 h; at 92.4 µM (top of the series) unless noted
# Summary of the method: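 Screening used an NTP-provided ERR luciferase cell line. Compounds in DMSO were added 6 h after seeding and left 18 h at 37 C before a 30 min ONE-Glo step and luminescence reading.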
# [19] = qHTS assay to identify small molecule antagonists of the estrogen related receptor signaling pathway with the pleiotropic PPARgamma coactivator (PGC) from Tox21 10K library (AID 1224841; call rule not given here; further: potency means the concentration at half of the fitted maximal effect); settings: PGC/ERR reporter cell line, ONE-Glo luciferase, 18 h; series mostly up to 92.4 µM
# Summary of the method: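 qHTS antagonist format: PGC/ERR cells, 2k/well, compound in DMSO by pin transfer after 6 h attachment, 18 h treatment at 37 C, One-Glo luminescence read at 30 min.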
# [20] = qHTS assay to identify small molecule agonists of H2AX - cell viability counter screen (AID 1224847; calls by dose curve; further: nearly all actives have a fitted effect of over 30% in size; further: potency means the concentration at half of the fitted maximal effect); settings: CHO-K1 viability, CellTiter-Glo luminescence, 3 h; series mostly up to 70.9 µM
# Summary of the method: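 After overnight plating of 1000 CHO-K1 cells per well, a 15-concentration compound series was applied for 3 hr at 37C. Luminescence from CellTiter-Glo, read following 30 min at room temperature, reflected cell viability.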
# On the % scale 0 is the no-effect control and ±100 the full control effect.
Structure (SMILES),Potency [1],Potency [2],Potency [3],Potency [4],Potency [5],Potency [6],Potency [7],Potency [8],Potency [9],Potency [10],Potency [11],Potency [12],Potency [13],Potency [14],Potency [15],Potency [16],Potency [17],"activity change, positive = activation [18]",Potency [19],Potency [20]
c1ccc(CSCc2ccccc2)cc1,inactive,inactive,inactive,inactive,inactive,inactive,inactive,inactive,inactive,inactive,inactive,,,,,,,,,
COc1cc(-c2nc(NC(=O)c3cc4cc(C)cc(C)c4n3CC(=O)O)sc2CCC2CCCCC2)c(OC)cc1Cl,49.9 µM (active),,,,25.2 µM (active),,,40 µM (active),25.2 µM (active),inactive,40 µM (active),inactive,inactive,39.7 µM (active),inactive,inactive,31.5 µM (active),-61.8%,,
COc1ccc(CN2CCN(C(c3ccc(F)cc3)c3ccc(F)cc3)CC2)c(OC)c1OC,13.3 µM (active),,,,,inactive,,,16.9 µM (active),inactive,,inactive,inactive,26.6 µM (active),inactive,,13.3 µM (active),-66.6% [at 42.5 µM],11.9 µM (active),
CC(C)(C)C(=O)OCOC(=O)[C@@H]1N2C(=O)[C@@H](NC(=O)[C@H](N)c3ccccc3)[C@H]2SC1(C)C,inactive,inactive,inactive,inactive,inactive,inactive,,inactive,inactive,inactive,inactive,,inactive,inactive,inactive,inactive,inactive,0.778% [at 42.5 µM],inactive,
C[n+]1ccn(Cc2ccccc2)c1,inactive,,,,inactive,inactive,,inactive,,inactive,inactive,inactive,,,inactive,inactive,,-31.8%,inactive,inactive
CN(C)C(=O)C1(N2CCCCC2)CCN(CC[C@@]2(c3ccc(Cl)c(Cl)c3)CN(C(=O)c3ccccc3)CCO2)CC1,50.9 µM (active),50.9 µM (active),50.9 µM (active),50.9 µM (active),45.8 µM (active),47.2 µM (active),,20.4 µM (active),10.2 µM (active),inactive,18.2 µM (active),,inactive,28.6 µM (active),inactive,,28.6 µM (active),-73.9%,50.9 µM (active),52.9 µM (active)
CCc1cc(Cc2cc(CC)cc(C(C)(C)C)c2O)c(O)c(C(C)(C)C)c1,54.5 µM (active),61.1 µM (active),61.1 µM (active),21.7 µM (active),11 µM (active),50.5 µM (active),,49 µM (active),19.5 µM (active),inactive,54.9 µM (active),,inactive,43.3 µM (active),inactive,inactive,30.6 µM (active),-75.4%,27.3 µM (active),31.8 µM (active)
CCN(CC)CCNC(=O)c1c(C)[nH]c(/C=C2\C(=O)Nc3ccc(F)cc32)c1C,10.6 µM (active),10.6 µM (active),10.6 µM (active),10.6 µM (active),9.52 µM (active),,inactive,21.3 µM (active),10.7 µM (active),,15.1 µM (active),,inactive,29.8 µM (active),,,,,,
CC(C)(C)c1ccc(C(=O)CCCN2CCC(OC(c3ccccc3)c3ccccc3)CC2)cc1,23.7 µM (active),29.8 µM (active),29.8 µM (active),,19 µM (active),inactive,,21.3 µM (active),9.52 µM (active),,19 µM (active),,inactive,,,11.9 µM (active),,,,55.2 µM (active)
N=C1C=CC(=C(c2ccc(N)cc2)c2ccc(N)cc2)C=C1,21.7 µM (active),34.4 µM (active),27.3 µM (active),,inactive,,,,2.19 µM (active),inactive,38.9 µM (active),,inactive,,inactive,,2.17 µM (active),-66.1%,3.44 µM (active),28.4 µM (active)
